Only some compounds are listed: those with a hit (about 8% of all), similar ones and a draw of the others.
HCMV inh – qHTS Assay for inhibitors of the human cytomegalovirus (HCMV) | HFF cells, HCMV-luciferase reporter, 72 h; stronger effect = lower value | activity change, negative = inhibition, % at 57.5 µM | actives 4.5% (n = 410,000) | AID 1259415, 2018; in the data active = activity change below about -60%; inconclusive = no clear call, values can overlap the other calls; inactive = above about -39%; also: % is scaled to controls: 0 for no effect and ±100 for the full control effect
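Two compound doses tested in HFFs infected with HCMV-luciferase, MOI 1 PFU/cell, 72 h at 37C. Lysate luminescence read with OneGlo; data normalized against buffer-only and 10uM Salinomycin inhibitor controls.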
LASV entry inh – qHTS for Inhibitors of binding or entry into cells for Lassa Virus; Lassa virus pseudotype entry inhibition, cell reporter; Potency, µM (titrated, usually from 37.9 µM), for the others: top-dose activity change, negative = inhibition, usual class: inhibitors; actives 1.2% (n = 300,000); calls by dose curve; tested in HEK293 cells; also: potency is read from the fitted curve at half-maximal effect; % is scaled to controls: 0 for no effect and ±100 for the full control effect; nearly all actives have a fitted effect of over 50% in size
SARS PLP yeast – qHTS of Yeast-based Assay for SARS-CoV PLP | S. cerevisiae expressing SARS-CoV PLpro, growth rescue | Potency, µM (doses to about 32.9 µM), inactives show at the top dose activity, positive = growth rescue, hits mostly activators | actives 0.19% (n = 330,000); calls by dose curve; also: potency is read from the fitted curve at half-maximal effect; 0% is about no effect; nearly all actives have a fitted effect of over 55% in size
Marburg entry inh – qHTS for inhibitors of binding or entry into cells for Marburg Virus; Marburg virus pseudotyped entry inhibition, cell reporter; Potency, µM (doses to about 37.8 µM), for inactives: at the highest dose activity change, negative = inhibition, actives largely listed as inhibitors; actives 1.8% (n = 300,000); AID 540276, 2011; calls by dose curve; tested in HEK293 cells; also: potency is read from the fitted curve at half-maximal effect; % is scaled to controls: 0 for no effect and ±100 for the full control effect
FMDV inh – High Throughput Screening for Foot and Mouth Disease Virus Antivirals. FMDV antiviral cell-based qHTS. Potency, µM (series often up to 57.9 µM), inactives show top-dose activity change, negative = inhibition, most hits filed as inhibitors. actives 1.2% (n = 410,000). AID 1159524, 2015; calls by dose curve; tested in HEK293T cells; also: read-out not given here; potency is read from the fitted curve at half-maximal effect; % is scaled to controls: 0 for no effect and ±100 for the full control effect; nearly all actives have a fitted effect of over 45% in size
HCV inhibitor – qHTS Assay for Inhibitors of Hepatitis C Virus (HCV); Huh7.5.1 HCVcc-Cre infection, luciferase reporter, 44 h; Potency, µM (series often up to 41.8 µM), without a hit: at the highest dose activity change, negative = inhibition, actives largely listed as inhibitors; actives 3.4% (n = 340,000); active = well fitted inhibition curve with a large enough effect; inconclusive = small, poorly fitted or top-dose-only effect, or another doubt; inactive = no such curve, though single readings can be large or run the other way; also: potency is read from the fitted curve at half-maximal effect; % is scaled to controls: 0 for no effect and ±100 for the full control effect
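Cells (1,000/well) were plated 4 h before compound, then infected with HCVcc-Cre virus (~0.5 moi). After 44 h further culture, infection was read as luciferase luminescence following a 15 min substrate incubation at room temperature.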
Numbers without * were called inactive; ? = inconclusive; . = no result given; [ ] = remark or other dose.

SMILES | HCMV inh | LASV entry inh | SARS PLP yeast | Marburg entry inh | FMDV inh | HCV inhibitor
COc1ccc(CNC(=O)c2cnc3sc4cc(OC)ccc4n3c2=O)cc1 | 2 | . | . | 13%[46.1 µM] | -13% | .
CCc1nc(SCC(=O)Nc2ccc(F)cc2)c2c(=O)n(C)c(=O)n(C)c2n1 | 9 | -2% | -3% | -23% | ? | .
CC(C(=O)Nc1ccc(OCc2ccccc2)cc1)N1CCCC1 (stereo unspecified) | -35 | 24%[46.1 µM] | -1% | ? | 15% | ?
CCN1CCN(C(=O)CCCCCn2c(=O)[nH]c3cc(C(=O)OC)ccc3c2=O)CC1 | 7 | -2% | 0% | -2% | -1% | 6%
Cc1cccc(C)c1C(OCCN(C)C)C1CCCCC1 (stereo unspecified) | -39 | ? | -16% | 21µM* | ? | ?
CCc1cc(-c2[nH]ncc2-c2ccc3c(c2)OCO3)c(O)cc1O | -99* | ? | -6% | ? | . | ?
Nc1c(C(=O)Nc2ccc(S(=O)(=O)N3CCCC3)cc2)sc2nc3ccc(OC(F)(F)F)cc3cc12 | -96* | ? | 3% | 6.3µM* | -1% | ?
CCOC(=O)c1c(NC(=O)CN2CCCc3ccccc32)sc(C)c1C | -36 | -19% | -5% | ? | -22% | 3.2µM*
CC[C@H]1CN2CCC1C[C@H]2[C@H](O)c1ccnc2ccc(OC)cc12 (stereo partly specified) | -68* | . | . | . | -26% | 3%
COc1ccc(CCC(=O)N2CCc3c([nH]c4ccccc34)C2c2ccc(F)cc2)cc1 (stereo unspecified) | -80* | ? | . | . | -15% | .
C#CCOCCOCCOCCNc1nc(N2CCN(C(=O)CCCCCCCCCCNC(=O)[C@H](CCCCN)n3cc(C)nn3)CC2)nc(N2CCN(C(=O)CCCCCCCCCCNC(=O)[C@@H]([C@H](C)O)n3cc(C)nn3)CC2)n1 | . | . | 8% | . | -13% | 2.8µM*
CCc1cccc(NC(=O)COC(=O)c2cc([N+](=O)[O-])ccc2N2CCOCC2)c1 | -4 | ? | 2% | ? | ? | 10µM*
O=C(c1cc(COc2ccc(F)cc2Cl)on1)N1CCC(c2ccncc2)CC1 | -67* | ? | -4% | ? | -28% | 13µM*
COc1ccc(Cc2nnc(Nc3ccc4c(c3)OCCO4)[nH]c2=O)cc1 | ? | -31% | 4% | ? | 3% | 17%
O=c1c(-c2ccnn2-c2ccc(F)cc2)cnc2n1CCS2 | 22 | 8% | -2% | 7% | -12% | 9%
Brc1ccc2[nH]cc(/C=N/N3CCCCC3)c2c1 | -84* | 11% | -12% | 5% | -5% | ?
CN(C)c1ccc(/C=N/NC(=O)C(=O)/C=C2\NC3(CCCC3)Cc3ccccc32)cc1 | -63* | ? | -1% | ? | -19% | ?
CCOC(=O)N1CCN(C(=S)NC(=O)c2c(-c3c(Cl)cccc3Cl)noc2C)CC1 | -69* | ? | 0% | ? | -12% | 12%
COc1cc2[nH]c(=O)n(CCCCCC(=O)N3CCN(c4ccc(Cl)cc4)CC3)c(=O)c2cc1OC | -13 | 7%[46.1 µM] | . | -10%[46.1 µM] | 18µM* | .
Cc1ccc(Cc2cnc(NC(=O)c3ccco3)s2)cc1 | 1 | ? | -18% | ? | . | ?
Cc1cc(Cl)c(OCCCNCc2ccccc2)c(Br)c1 | 20 | -14% | 3% | ? | -15% | 25µM*
COc1ccc(OC)c2c1sc(=NC(=O)c1ccco1)n2C | -6 | . | -1% | . | -23% | 7.9µM*
CCCCC#C[C@@H]1C=C[C@H](Oc2ccc(C(=O)OC)cc2)[C@@H](COC(=O)OCC)O1 | . | . | . | 16%[14.2 µM] | . | .
COc1ccc(S(=O)(=O)N2c3ccc(F)cc3CCC2C)cc1 (stereo unspecified) | -78* | . | . | . | -26% | 3%
COc1cc(OC)c(C2Nc3c(C)cccc3-c3cc(C)nn32)cc1OC (stereo unspecified) | -37 | -8%[46.1 µM] | . | ? | -8% | .
SMILES | HCMV inh | LASV entry inh | SARS PLP yeast | Marburg entry inh | FMDV inh | HCV inhibitor
CCCc1cc(-c2n[nH]c(=S)n2CC)cs1 | 13 | . | 0% | ? | -11% | 25%
CCOC(=O)c1cccc(Nc2c3c(nc4ccccc24)CCC3)c1 | -27 | ? | . | ? | ? | .
O=S(=O)(NCC1CN(S(=O)(=O)c2c(F)cccc2F)C1)c1ccc2c(c1)OCCO2 | -62* | . | -8% | . | 10% | .
CC(C)N(CCO)Cc1nc(C(c2ccccc2)c2ccccc2)no1 | 10 | ? | -1% | ? | -4% | 26%
CCn1c(/C=C/c2ccc(O)c(O)c2)nc2ccccc2c1=O | -16 | . | 4% | . | -29% | -22%
CCN(CC)C(=O)Cn1c(C)c(/C=C/c2cc[n+](C)cc2)c2ccccc21 | -3 | . | -1% | . | 5% | 12%
O=C1C=C(NCCN2CCOCC2)C(=O)c2cnccc21 | . | ? | -52% | 2.9µM* | . | ?
Cc1cc(Cl)ccc1OCC(=O)NCC1Cc2cc(-c3cnccn3)ccc2O1 (stereo unspecified) | . | . | . | . | -14% | .
O=C1/C(=C\c2ccc(O)cc2)SC(=S)N1Cc1ccccc1 | -27 | ? | -17% | ? | -20% | 12%
O=C(Cn1c(-c2cccs2)cc2cc(Cl)ccc21)N1CCN(c2ccccc2F)CC1 | -13 | ? | . | . | 8% | .
C/C(=N\O)c1ccc2c(c1)OCCO2 | 0 | . | -3% | . | 2% | 6%
COC(=O)c1[nH]c2cc(OC)ccc2c1NC(=O)CCN1CCN(c2cccc(C)c2C)CC1 | 8 | ? | -1% | ? | 40µM* | 6.3µM*
Oc1c(Br)cc(CNC2CCCCC2)cc1Br | -33 | 15%[46.1 µM] | . | -11%[46.1 µM] | -5% | ?
Cc1ccc(N2C(=O)c3oc4cc(C)c(C)cc4c(=O)c3C2c2cccc(O)c2)nc1 (stereo unspecified) | 7 | 8%[46.1 µM] | . | -5%[46.1 µM] | -3% | .
CCn1c(/C=C/c2cc(Br)ccc2O)nc2ccccc2c1=O | -93* | . | 3% | . | ? | ?
CN(C(=O)CCn1c(=S)oc2ccccc21)c1ccc(F)cc1 | -89* | . | -3% | . | -5% | 8%
COc1ccc(NC(=O)Nc2cccc3ccccc23)cc1OC | ? | . | 1% | . | -5% | -18%
N#Cc1ccc(C(=O)Nc2ccc(N3CCN(C(=O)c4ccco4)CC3)cc2)c(F)c1 | 1 | -2% | -4% | -10% | -16% | -1%
CC(=O)c1cccc(NC(=O)CCCSc2nc(-c3ccco3)cc(C(F)(F)F)n2)c1 | -21 | 9%[46.1 µM] | . | -9%[46.1 µM] | 3% | .
Cc1oc2ccc(O)c(CN3CCCC(C)C3)c2c1C(=O)Nc1ccccc1 (stereo unspecified) | ? | -29%[46.1 µM] | . | ? | 0% | .
COc1cc2c(cc1OC)[C@@H]1O[C@](c3ccsc3)(C2)Oc2c1c(=O)oc1ccc(F)cc21 | . | . | . | 28%[14.2 µM] | . | .
